Reference: PubChem BioAssay (NCI)
About 83,000 compounds went through this panel and 20% of them were active in at least one assay; those are over-represented in the sample as a whole.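 Interpretation: 100, growth as untreated; towards 0, rising growth inhibition; 0, no net growth; 0 to -100, cell death. Compounds scoring below 10 were considered active.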 Active and inactive are the calls of the source.

tested on: UACC-257 melanoma; test: NCI-60 one-dose screen, 48 h (100 = growth as untreated, 0 = no growth, -100 = all killed); settings: 10 µM

Question: For `COc1cc(-c2cc(/C=C3\C(=O)Nc4cc(Cl)ccc43)[nH]n2)cc(OC)c1OC`, which growth is on record?
Answer: 78% (inactive)

Question: For `CCCCCCc1cc(N=Nc2ccc(S(=O)(=O)Nc3cc(C)nc(C)n3)cc2)c(O)cc1O`, which growth is on record?
Answer: 102% (inactive)

Question: With `N#CC1=C(Nc2ccccc2Cl)SC(c2ccccc2O)NC1=O` (stereo not drawn) as the compound, how does the growth read?
Answer: 37.1% (inactive)

Question: Which growth does the source give for `COc1cc(-c2nc(Nc3nc4ccccc4s3)[nH]c(=O)c2C#N)cc(OC)c1O` here?
Answer: 102% (inactive)

Question: With `CCCCCCCCCCCCCCCCCCOCC(COCCOCC[N+]1(CCCCCC(=O)[O-])CCCC1)Oc1ncccn1` (stereo not drawn) as the compound, how does the growth read?
Answer: 45.5% (inactive)

Question: For `COc1ccc(C2=NN(C(=O)c3ccc(S(C)(=O)=O)cc3)C(c3ccc(OC)c(OC)c3)C2)c(OC)c1` (stereo not drawn), which growth is on record?
Answer: 92.2% (inactive)

Question: With `COc1ccccc1CNCCCN1C(=O)c2ccc3c4c(ccc(c24)C1=O)C(=O)N(CCCN)C3=O` as the compound, how does the growth read?
Answer: -91.9% (active)

Question: `Nc1nc(N)c(NC(=O)CNc2ccc(C(=O)O)cc2)c(N)n1` was tested. Which growth did it give?
Answer: 103% (inactive)

Question: For `c1ccc(CP(Cc2ccccc2)c2ccccc2)cc1`, which growth is on record?
Answer: 95.5% (inactive)

Question: `COC(=O)C1(C)Cc2cc(OC(C)=O)c(OC(C)=O)cc2N1` (stereo not drawn) was tested. Which growth did it give?
Answer: 19% (inactive)

Question: How did the growth turn out when `CC(=O)OCc1cc(-c2nc3ccccc3[nH]c2=O)nn1-c1ccc(Cl)cc1` was run?
Answer: 14.8% (inactive)

Question: With `CC(=O)c1nc2ccccc2n1CCN1CCN(C)CC1` as the compound, how does the growth read?
Answer: 49.8% (inactive)

Question: For `COc1ccc(-c2nn(-c3cccc(NC(=O)Nc4ccc(Cl)c(C(F)(F)F)c4)c3)cc2-c2ccncc2)cc1Cl`, which growth is on record?
Answer: -7.89% (active)

Question: For `COc1cc(C(=O)/C=C/c2cc(-c3cc(OC)c(OC)c(OC)c3)n[nH]2)cc(OC)c1OC`, which growth is on record?
Answer: -1.5% (active)

Question: `Cc1cccc(NC2=C(C#N)C(=O)NC3(CCCC3)S2)c1` was tested. Which growth did it give?
Answer: -4.62% (active)

Question: Which growth does the source give for `O=C1/C(=C\c2ccc(F)cc2)CN(C(=O)c2ccccc2)C/C1=C\c1ccc(F)cc1` here?
Answer: 36.5% (inactive)

Question: How did the growth turn out when `COc1cc(-c2cc(/C=C3\C(=O)Nc4ccccc43)[nH]n2)cc(OC)c1OC` was run?
Answer: 23% (inactive)

Question: Which growth does the source give for `COc1cc(/C=C\c2cc(OC)c(OC)c(OC)c2)cc(NS(=O)(=O)c2ccc(Cl)cc2)c1OC` here?
Answer: 45.2% (inactive)

Question: Which growth does the source give for `S=C1SCC(c2ccccc2)S1` (stereo not drawn) here?
Answer: 89.6% (inactive)

Question: `CCN(CC)Cc1cc(Nc2ccnc3cc(Cl)ccc23)ccc1OC` was tested. Which growth did it give?
Answer: 94.4% (inactive)

Question: How did the growth turn out when `COC(=O)C(C(C[N+](=O)[O-])c1ccccc1)=P(c1ccccc1)(c1ccccc1)c1ccccc1` (stereo not drawn) was run?
Answer: 91.5% (inactive)

Question: For `O=S(=O)(NCCCNc1nccc(-c2c(-c3ccc(F)cc3)nc3sccn23)n1)c1ccc2ccccc2c1`, which growth is on record?
Answer: 56.8% (inactive)

Question: For `CC(=O)N1N=C(c2ccc(Cl)cc2)CC1c1sc(Cl)nc1Cl` (stereo not drawn), which growth is on record?
Answer: 91.9% (inactive)

Question: For `O=c1[nH]c2ccc(Cl)cc2c2ccccc12`, which growth is on record?
Answer: 105% (inactive)

Question: Which growth does the source give for `COc1ccc(NC2=NC(C)(CO)CS2)cc1` (stereo not drawn) here?
Answer: -25.7% (active)

Question: Which growth does the source give for `N#Cc1ncc(Br)c(NC2CCCCCC2)n1` here?
Answer: 95% (inactive)

Question: `O=C(Nc1cccc(-n2cc(-c3ccncc3)c(-c3cc(O)cc(Cl)c3)n2)c1)Nc1ccc(Cl)c(C(F)(F)F)c1` was tested. Which growth did it give?
Answer: -40% (active)

Question: For `Nc1ncn(C2OC(CO)C(O)C2O)c(=O)n1` (stereo not drawn), which growth is on record?
Answer: 14.8% (inactive)

Question: `O=C(Nc1nc(-c2ccccc2Cl)cs1)c1cc(-c2ccc(Cl)cc2)nc2ccc(Cl)cc12` was tested. Which growth did it give?
Answer: 66.8% (inactive)

Question: Which growth does the source give for `Nc1c(C(=O)Nc2cccc(F)c2)sc2nc3c(cc12)C(=O)CCC3` here?
Answer: 57.3% (inactive)

Question: How did the growth turn out when `COc1ccc(-c2cc(/C=C3\C(=O)Nc4ccc(Cl)cc43)[nH]n2)cc1OC` was run?
Answer: 132% (inactive)

Question: Which growth does the source give for `O=C1CC[C@@H]2CCCC[C@@H]2C1` here?
Answer: 116% (inactive)

Question: With `COc1ccc2c(c1)O/C(=C\c1ccc([N+](=O)[O-])s1)C2=O` as the compound, how does the growth read?
Answer: 64.4% (inactive)

Question: `Nc1nc(N)c2c(ccc3nccc32)[nH]1` was tested. Which growth did it give?
Answer: -9.73% (active)

Question: How did the growth turn out when `Nc1cc2c(cc1Cl)-c1ccc([N+](=O)[O-])cc1/C2=N\O` was run?
Answer: 103% (inactive)

Question: `COc1cc(-c2cc(/C=C/C(=O)c3ccc4c(c3)OCO4)[nH]n2)cc(OC)c1OC` was tested. Which growth did it give?
Answer: 107% (inactive)

Question: `COc1ccc(Cl)cc1C(=O)Nc1nc2ccc(Cl)cc2s1` was tested. Which growth did it give?
Answer: 102% (inactive)

Question: With `Cc1cc2c(C)c3cc(C)c(N)cc3nc2cc1N` as the compound, how does the growth read?
Answer: 18.9% (inactive)

Question: For `O=c1oc2cc(OS(=O)(=O)c3ccccc3)ccc2c2c1CCCCC2`, which growth is on record?
Answer: 50.8% (inactive)

tested on: M14 melanoma; test: as above; settings: 10 µM

Question: How did the growth turn out when `COc1cc(-c2cc(/C=C3\C(=O)Nc4cc(Cl)ccc43)[nH]n2)cc(OC)c1OC` was run?
Answer: 19.6% (inactive)

Question: For `CCCCCCc1cc(N=Nc2ccc(S(=O)(=O)Nc3cc(C)nc(C)n3)cc2)c(O)cc1O`, which growth is on record?
Answer: 94.2% (inactive)

Question: Which growth does the source give for `N#CC1=C(Nc2ccccc2Cl)SC(c2ccccc2O)NC1=O` (stereo not drawn) here?
Answer: 109% (inactive)

Question: How did the growth turn out when `COc1cc(-c2nc(Nc3nc4ccccc4s3)[nH]c(=O)c2C#N)cc(OC)c1O` was run?
Answer: 96.3% (inactive)

Question: With `CCCCCCCCCCCCCCCCCCOCC(COCCOCC[N+]1(CCCCCC(=O)[O-])CCCC1)Oc1ncccn1` (stereo not drawn) as the compound, how does the growth read?
Answer: 30% (inactive)

Question: For `COc1ccc(C2=NN(C(=O)c3ccc(S(C)(=O)=O)cc3)C(c3ccc(OC)c(OC)c3)C2)c(OC)c1` (stereo not drawn), which growth is on record?
Answer: 103% (inactive)

Question: How did the growth turn out when `COc1ccccc1CNCCCN1C(=O)c2ccc3c4c(ccc(c24)C1=O)C(=O)N(CCCN)C3=O` was run?
Answer: -62% (active)

Question: `Nc1nc(N)c(NC(=O)CNc2ccc(C(=O)O)cc2)c(N)n1` was tested. Which growth did it give?
Answer: 111% (inactive)

Question: How did the growth turn out when `c1ccc(CP(Cc2ccccc2)c2ccccc2)cc1` was run?
Answer: 95.4% (inactive)

Question: For `COC(=O)C1(C)Cc2cc(OC(C)=O)c(OC(C)=O)cc2N1` (stereo not drawn), which growth is on record?
Answer: 87.3% (inactive)

Question: How did the growth turn out when `CC(=O)OCc1cc(-c2nc3ccccc3[nH]c2=O)nn1-c1ccc(Cl)cc1` was run?
Answer: 97.2% (inactive)

Question: `CC(=O)c1nc2ccccc2n1CCN1CCN(C)CC1` was tested. Which growth did it give?
Answer: 20.5% (inactive)

Question: `COc1ccc(-c2nn(-c3cccc(NC(=O)Nc4ccc(Cl)c(C(F)(F)F)c4)c3)cc2-c2ccncc2)cc1Cl` was tested. Which growth did it give?
Answer: 6.17% (active)

Question: Which growth does the source give for `COc1cc(C(=O)/C=C/c2cc(-c3cc(OC)c(OC)c(OC)c3)n[nH]2)cc(OC)c1OC` here?
Answer: 6.7% (active)

Question: For `Cc1cccc(NC2=C(C#N)C(=O)NC3(CCCC3)S2)c1`, which growth is on record?
Answer: 105% (inactive)

Question: For `O=C1/C(=C\c2ccc(F)cc2)CN(C(=O)c2ccccc2)C/C1=C\c1ccc(F)cc1`, which growth is on record?
Answer: 4.22% (active)

Question: `COc1cc(-c2cc(/C=C3\C(=O)Nc4ccccc43)[nH]n2)cc(OC)c1OC` was tested. Which growth did it give?
Answer: 32.8% (inactive)

Question: Which growth does the source give for `COc1cc(/C=C\c2cc(OC)c(OC)c(OC)c2)cc(NS(=O)(=O)c2ccc(Cl)cc2)c1OC` here?
Answer: 18.8% (inactive)

Question: `S=C1SCC(c2ccccc2)S1` (stereo not drawn) was tested. Which growth did it give?
Answer: 113% (inactive)

Question: For `CCN(CC)Cc1cc(Nc2ccnc3cc(Cl)ccc23)ccc1OC`, which growth is on record?
Answer: 7.19% (active)

Question: `COC(=O)C(C(C[N+](=O)[O-])c1ccccc1)=P(c1ccccc1)(c1ccccc1)c1ccccc1` (stereo not drawn) was tested. Which growth did it give?
Answer: 76.3% (inactive)

Question: With `O=S(=O)(NCCCNc1nccc(-c2c(-c3ccc(F)cc3)nc3sccn23)n1)c1ccc2ccccc2c1` as the compound, how does the growth read?
Answer: 47.7% (inactive)

Question: `CC(=O)N1N=C(c2ccc(Cl)cc2)CC1c1sc(Cl)nc1Cl` (stereo not drawn) was tested. Which growth did it give?
Answer: 94.6% (inactive)

Question: With `O=c1[nH]c2ccc(Cl)cc2c2ccccc12` as the compound, how does the growth read?
Answer: 94.7% (inactive)

Question: With `COc1ccc(NC2=NC(C)(CO)CS2)cc1` (stereo not drawn) as the compound, how does the growth read?
Answer: 101% (inactive)

Question: `N#Cc1ncc(Br)c(NC2CCCCCC2)n1` was tested. Which growth did it give?
Answer: 114% (inactive)

Question: Which growth does the source give for `O=C(Nc1cccc(-n2cc(-c3ccncc3)c(-c3cc(O)cc(Cl)c3)n2)c1)Nc1ccc(Cl)c(C(F)(F)F)c1` here?
Answer: -16.8% (active)

Question: For `Nc1ncn(C2OC(CO)C(O)C2O)c(=O)n1` (stereo not drawn), which growth is on record?
Answer: 1.16% (active)

Question: How did the growth turn out when `O=C(Nc1nc(-c2ccccc2Cl)cs1)c1cc(-c2ccc(Cl)cc2)nc2ccc(Cl)cc12` was run?
Answer: -2.68% (active)

Question: With `Nc1c(C(=O)Nc2cccc(F)c2)sc2nc3c(cc12)C(=O)CCC3` as the compound, how does the growth read?
Answer: 15.3% (inactive)

Question: `COc1ccc(-c2cc(/C=C3\C(=O)Nc4ccc(Cl)cc43)[nH]n2)cc1OC` was tested. Which growth did it give?
Answer: 101% (inactive)

Question: How did the growth turn out when `O=C1CC[C@@H]2CCCC[C@@H]2C1` was run?
Answer: 101% (inactive)

Question: With `COc1ccc2c(c1)O/C(=C\c1ccc([N+](=O)[O-])s1)C2=O` as the compound, how does the growth read?
Answer: 30.3% (inactive)

Question: Which growth does the source give for `Nc1nc(N)c2c(ccc3nccc32)[nH]1` here?
Answer: 28.7% (inactive)

Question: How did the growth turn out when `Nc1cc2c(cc1Cl)-c1ccc([N+](=O)[O-])cc1/C2=N\O` was run?
Answer: 78.2% (inactive)

Question: With `COc1cc(-c2cc(/C=C/C(=O)c3ccc4c(c3)OCO4)[nH]n2)cc(OC)c1OC` as the compound, how does the growth read?
Answer: 101% (inactive)

Question: `COc1ccc(Cl)cc1C(=O)Nc1nc2ccc(Cl)cc2s1` was tested. Which growth did it give?
Answer: 95.1% (inactive)

Question: With `Cc1cc2c(C)c3cc(C)c(N)cc3nc2cc1N` as the compound, how does the growth read?
Answer: 9.16% (active)

Question: How did the growth turn out when `O=c1oc2cc(OS(=O)(=O)c3ccccc3)ccc2c2c1CCCCC2` was run?
Answer: 70.2% (inactive)
